Experiment [1] has as its target Lysosomal acid glucosylceramidase (Homo sapiens) (UniProt P04062). The experiment in a line: Glucocerebrosidase-p2 (AID 348; in the data active = potency below about 10 µM; also: potency is read from the fitted curve at half-maximal effect). Conditions: purified GBA, blue fluorogenic substrate, 40 min. The method, boiled down: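 Compounds titrated from 0.6 nM upwards against 0.2 nM enzyme in pH 5.9 citric acid/KH2PO4, taurocholate, tween-20; blue fluorogenic substrate 80 uM, 40 min room temperature, stopped and read Ex 365/Em 440 for AC50.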

In experiment [2] the target is Glucocorticoid receptor (Homo sapiens) (UniProt P04150). Put plainly: GR-GFP Redistribution (AID 450;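 active = compounds whose dose series gives a full or clear partial fitted curve of increased nuclear translocation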; also: potency is read from the fitted curve at half-maximal effect). Conditions: U2OS GR-GFP nuclear translocation, laser cytometry, 2 h.
Sequence of Glucocorticoid receptor (Homo sapiens) (P04150 whole entry, looked up, the tested form may be a part): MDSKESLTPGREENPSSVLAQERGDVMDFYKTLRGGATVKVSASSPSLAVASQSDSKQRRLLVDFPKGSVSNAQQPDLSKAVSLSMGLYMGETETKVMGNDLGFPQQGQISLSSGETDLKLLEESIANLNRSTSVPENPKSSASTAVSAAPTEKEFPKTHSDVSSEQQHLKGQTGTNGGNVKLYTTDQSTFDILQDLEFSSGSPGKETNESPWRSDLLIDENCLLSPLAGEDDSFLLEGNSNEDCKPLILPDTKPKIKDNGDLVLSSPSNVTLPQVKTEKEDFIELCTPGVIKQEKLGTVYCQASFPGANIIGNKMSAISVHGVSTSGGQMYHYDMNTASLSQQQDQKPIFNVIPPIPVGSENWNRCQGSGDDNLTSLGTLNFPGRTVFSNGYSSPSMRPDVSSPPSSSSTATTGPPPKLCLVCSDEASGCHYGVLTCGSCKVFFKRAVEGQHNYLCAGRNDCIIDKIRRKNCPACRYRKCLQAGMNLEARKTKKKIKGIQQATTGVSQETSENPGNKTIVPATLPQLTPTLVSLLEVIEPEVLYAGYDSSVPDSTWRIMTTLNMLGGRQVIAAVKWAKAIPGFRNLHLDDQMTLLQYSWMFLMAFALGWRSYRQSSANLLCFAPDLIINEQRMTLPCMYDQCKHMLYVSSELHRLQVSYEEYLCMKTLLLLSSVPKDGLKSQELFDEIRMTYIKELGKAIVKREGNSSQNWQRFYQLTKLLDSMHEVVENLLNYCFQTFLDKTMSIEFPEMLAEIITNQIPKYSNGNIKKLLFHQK
The target is the same in experiment [3]. The experiment in a line: GR-EFC Redistribution (AID 451; calls by dose curve; also: potency is read from the fitted curve at half-maximal effect). Particulars: CHO-K1 GR-EFC translocation, beta-gal luminescence, 2 h. Summed up: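 Translocation of GR-ED fusion to nuclear EA restores b-gal, read by luminescence after 1 h room-temperature detection. Engineered CHO-K1 biosensor cells, 1,000/well, exposed 2 h at 37 C to titrations up to 46 uM final.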

Experiment [4] has as its target 3',5'-cyclic-AMP phosphodiesterase 4B (Homo sapiens) (UniProt Q07343). The experiment in a line: qHTS Assay for Inhibitors of PDE-IV (AID 607; active = well fitted activation curve with a large enough effect in the main read-out, with a control signal flat, not every such curve was filed as active; also: % of control where 0% means no effect). The method, boiled down:
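The readout is membrane depolarisation from a cAMP-sensing CNG channel, detected with a potential dye at ex 535/em 590. Cells were HEK293-derived (endogenous PDE-IV) at 1000 cells/well, titrated up to 22.9 uM final.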

Experiment [5] in a line: qHTS Assay for Lipid Storage Modulators (AID 1519; calls by dose curve). Particulars: Drosophila S3 cells, BODIPY lipid droplet/cell ratio, laser cytometry, cells loaded with oleic acid; for activity change, negative = inhibition: at 57.5 µM (top of the series). The method, boiled down:
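Cells seeded at 5,000 per well were treated with compounds over a concentration series and loaded with oleic acid (400 uM, as added). Lipid droplet fluorescence (488 nm excitation, 500-530 nm channel) was read by laser-scanning cytometry and normalized to 20 uM Triacsin C.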
Background: Quantitative high-throughput screening tests each substance at several concentrations.

In experiment [6] the target is Dual specificity protein kinase CLK4 (Homo sapiens) (UniProt Q9HAZ1). The experiment in a line: qHTS Assay for Inhibitors of CDC-like Kinase 4 (Kinase-Glo Assay) (AID 1770). Also: % is scaled to controls: 0 for no effect and ±100 for the full control effect; nearly all actives have a fitted effect of over 65% in size. Summed up:
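Recombinant human Clk4 (25 nM) phosphorylated RS repeat peptide (100 uM) with 1 uM ATP in Tris pH 7.5/MgCl2/EGTA/DTT/Triton buffer for 4.5 h at room temperature. Residual ATP was quantified by Kinase-Glo luciferase luminescence.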

Experiment [7] shares this target. The experiment in a line: qHTS Assay for Inhibitors of CDC-like Kinase 4 (ADP-Glo Assay) (AID 1771). Also: % is scaled to controls: 0 for no effect and ±100 for the full control effect; nearly all actives have a fitted effect of over 70% in size. The method, boiled down:
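Kinase reaction: Clk4 at 25 nM, RS repeat peptide substrate at 100 uM, ATP at 1 uM, 1 hr, room temperature. Product ADP detected as luciferase signal via ADP-Glo.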

The target is the same in experiment [8]. The experiment in a line: qHTS Assay for Inhibitors of CDC-like Kinase 4 (ADP-FP Assay) (AID 1795). Also: % is scaled to controls: 0 for no effect and ±100 for the full control effect; nearly all actives have a fitted effect of over 60% in size. The method, boiled down:
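Recombinant human Clk4 (6.25 nM) phosphorylated RS repeat peptide (100 uM) with 1 uM ATP in Tris pH 7.5/MgCl2/EGTA/DTT/Triton buffer for one hour. ADP was quantified by Transcreener competitive fluorescence polarization against an ADP calibration curve.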

Experiment [9] addresses Ubiquitin carboxyl-terminal hydrolase 1 (Homo sapiens) (UniProt O94782). Put plainly: Inhibitors of USP1/UAF1: Pilot qHTS (AID 504865).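 Also: rhodamine fluorescence freed from ubiquitin-rhodamine substrate followed over time; top concentration of the series differs between compounds; % is scaled to controls: 0 for no effect and ±100 for the full control effect; nearly all actives have a fitted effect of over 35% in size.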 The method, boiled down:
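USP1/UAF1 complex (1nM) preincubated with compound 15 min at room temperature, then Ub-Rho substrate (150nM final) added. Fluorescence read kinetically at 480/540 nm, 6 reads every 60 seconds. Buffer: 50mM HEPES pH 7.8, 0.5mM EDTA, 0.1 mg/ml BSA, 1mM TCEP, 0.01% Tween-20.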

The nature of experiment [10]: Confirmatory qHTS for small molecule stabilizers of the endoplasmic reticulum resident proteome: Secreted ER Calcium Modulated Protein (SERCaMP) assay (AID 1508628). Also: nearly all actives have a fitted effect of over 40% in size. Also: potency is read from the fitted curve at half-maximal effect. The method, boiled down: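 We seeded SH-SY5Y-GLuc-SERCaMP cells, added compounds (three concentrations in the primary run, eleven up to 76.6 uM in confirmation), incubated 16 h, depleted ER calcium with thapsigargin, and read luciferase 4 h later.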

Experiment [11] can be described thus: AP1 Signaling Pathway (AID 357; active = well fitted curve in either direction with a large enough effect, not every such curve was filed as active;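 also: ME-180 reporter cells stimulated with EGF at its EC50 level; % is scaled to controls: 0 for no effect and ±100 for the full control effect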). Conditions: ME-180 AP-1-bla reporter, EGF-induced, beta-lactamase ratio, 5 h; at 7.69 µM (top of the series) unless noted. The method, boiled down: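 Titration-series screen for positive or negative modulators of EC50 EGF-induced signaling in ME-180 cells carrying an AP-1-driven beta-lactamase reporter. After 5 hours at 37 degrees Celsius, CCF4 460nm/530nm emission ratio gave %Activity; AC50 values derived.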

The target in experiment [12] is Cytochrome P450 1A2 (Homo sapiens) (UniProt P05177). Put plainly: p450-cyp1a2 (AID 410; calls by dose curve; also: potency is read from the fitted curve at half-maximal effect). The method, boiled down: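 Inhibition was calculated relative to 57 uM furafylline (full inhibition). The reaction used human CYP1A2 at 20nM with Luciferin-ME at its Km, 100uM, driven by an NADPH-regenerating system for 60 min at room temperature.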
Sequence of Cytochrome P450 1A2 (Homo sapiens) (P05177 whole entry, looked up): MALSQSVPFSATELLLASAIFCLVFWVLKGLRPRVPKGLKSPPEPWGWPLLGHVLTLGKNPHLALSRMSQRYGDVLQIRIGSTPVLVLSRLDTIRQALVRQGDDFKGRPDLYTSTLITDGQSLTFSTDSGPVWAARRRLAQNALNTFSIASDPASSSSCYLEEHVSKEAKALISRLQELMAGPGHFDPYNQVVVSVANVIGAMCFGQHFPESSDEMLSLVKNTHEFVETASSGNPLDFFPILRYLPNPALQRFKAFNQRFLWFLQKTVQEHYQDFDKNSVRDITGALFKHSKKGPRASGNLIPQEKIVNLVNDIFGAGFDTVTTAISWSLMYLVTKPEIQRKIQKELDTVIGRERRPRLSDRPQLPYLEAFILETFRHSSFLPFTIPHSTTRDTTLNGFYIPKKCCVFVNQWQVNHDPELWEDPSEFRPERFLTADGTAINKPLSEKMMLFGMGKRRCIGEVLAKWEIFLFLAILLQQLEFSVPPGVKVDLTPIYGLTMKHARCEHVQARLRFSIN
A short description of experiment [13]: NFAT Signaling Pathway (AID 444; active = well fitted curve in either direction with a large enough effect, not every such curve was filed as active;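 also: carbachol stimulus at about its EC50 of 1 µM final; % is scaled to controls: 0 for no effect and ±100 for the full control effect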). Conditions: Jurkat NFAT-bla M1, carbachol, beta-lactamase ratio, 5 h; at 7.69 µM (top of the series) unless noted. The method, boiled down: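 Read-out: CCF4 FRET ratio (460 nm/530 nm) after 1 h RT dye loading, used for %activity and AC50 from titration series. Cells: Jurkat NFAT-β-lactamase/M1 line, treated with compound plus 1 uM carbachol for 5 h, 37 °C.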

A short description of experiment [14]: Stat Signaling Pathway (AID 446; active = well fitted curve in either direction with a large enough effect, not every such curve was filed as active;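 also: ME-180 cervical cancer cells given 40 pM IL-6 alongside compound; SIE-controlled beta-lactamase reporter measured as 460/530 nm FRET emission ratio; % is scaled to controls: 0 for no effect and ±100 for the full control effect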). Particulars: ME-180 SIE beta-lactamase reporter, IL-6 stimulated, 5 h; at 7.69 µM (top of the series) unless noted. Summed up:
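Screening format detects activators and inhibitors alike: ME-180 SIE-bla cells stimulated at 40 pM IL-6 for 5 hrs with compound, then dual-emission beta-lactamase read at 405 nm excitation.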

For experiment [15], the target named is Mitogen-activated protein kinase 10 (Mus musculus) (UniProt Q61831). The experiment in a line: JNK3 AlphaScreen Assay (AID 530; active = well fitted curve in either direction with a large enough effect, not every such curve was filed as active;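 also: kinase came from lysate of stimulated human HepG2 cells; signal reports phosphorylation of biotinylated GST-cJun 1-79 at Ser73 with 10 µM ATP; % is scaled to controls: 0 for no effect and ±100 for the full control effect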). Summed up:
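Room-temperature AlphaScreen kinase assay; pre-activated HepG2 lysate as JNK3 source, biotin-GST-cJun(1-79) substrate, 10 uM ATP, compound 15 min preincubation.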
In general terms: Alpha assays give light when donor and acceptor beads are brought close together.

In experiment [16] the target is Cytochrome P450 3A4 (Homo sapiens) (UniProt P08684). The experiment in a line: qHTS Assay for Activators of Cytochrome P450 3A4 (AID 885). Also: nearly all actives have a fitted effect of over 65% in size. Summed up:
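Steps: enzyme/substrate mix dispensed; compound added, 10 min RT; NADPH regeneration solution added, 60 min RT; luciferin detection buffer stops reaction; 20 min later luminescence measured.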

The nature of experiment [17]: Cell Viability qHTS for small molecule stabilizers of the endoplasmic reticulum resident proteome (AID 1508629). Particulars: cell viability counter-screen, 100 nM thapsigargin for final 4 h.
Setting [18] is: measured here: cell count channel max response.
Setting [19] is: measured here: lipid channel max response.

Results filed as inconclusive are left out. Active and inactive are the calls of the source. Unless noted, calls follow the shape of the dose curve; as a rule, active = well fitted curve in the direction sought with a large enough effect; inconclusive = small, poorly fitted or top-dose-only effect, or another doubt; inactive = no such curve, though single readings can be large; an effect the other way counts as inactive or inconclusive.

Sequence of Dual specificity protein kinase CLK4 (Homo sapiens) (Q9HAZ1 whole entry, looked up): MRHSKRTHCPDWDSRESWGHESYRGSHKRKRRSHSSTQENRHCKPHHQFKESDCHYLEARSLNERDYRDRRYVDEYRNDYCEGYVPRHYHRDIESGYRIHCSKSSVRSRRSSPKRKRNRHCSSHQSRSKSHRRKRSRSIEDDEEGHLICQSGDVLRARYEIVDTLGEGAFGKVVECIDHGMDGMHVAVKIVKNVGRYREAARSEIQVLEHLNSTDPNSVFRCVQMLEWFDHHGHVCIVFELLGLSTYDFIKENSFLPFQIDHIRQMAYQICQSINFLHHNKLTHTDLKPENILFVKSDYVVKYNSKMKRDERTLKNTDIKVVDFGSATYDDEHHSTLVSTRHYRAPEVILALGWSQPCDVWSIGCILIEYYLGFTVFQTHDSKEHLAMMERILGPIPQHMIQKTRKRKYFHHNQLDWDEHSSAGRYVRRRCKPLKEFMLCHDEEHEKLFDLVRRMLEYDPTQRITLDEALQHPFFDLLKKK
Sequence of 3',5'-cyclic-AMP phosphodiesterase 4B (Homo sapiens) (Q07343 whole entry, looked up): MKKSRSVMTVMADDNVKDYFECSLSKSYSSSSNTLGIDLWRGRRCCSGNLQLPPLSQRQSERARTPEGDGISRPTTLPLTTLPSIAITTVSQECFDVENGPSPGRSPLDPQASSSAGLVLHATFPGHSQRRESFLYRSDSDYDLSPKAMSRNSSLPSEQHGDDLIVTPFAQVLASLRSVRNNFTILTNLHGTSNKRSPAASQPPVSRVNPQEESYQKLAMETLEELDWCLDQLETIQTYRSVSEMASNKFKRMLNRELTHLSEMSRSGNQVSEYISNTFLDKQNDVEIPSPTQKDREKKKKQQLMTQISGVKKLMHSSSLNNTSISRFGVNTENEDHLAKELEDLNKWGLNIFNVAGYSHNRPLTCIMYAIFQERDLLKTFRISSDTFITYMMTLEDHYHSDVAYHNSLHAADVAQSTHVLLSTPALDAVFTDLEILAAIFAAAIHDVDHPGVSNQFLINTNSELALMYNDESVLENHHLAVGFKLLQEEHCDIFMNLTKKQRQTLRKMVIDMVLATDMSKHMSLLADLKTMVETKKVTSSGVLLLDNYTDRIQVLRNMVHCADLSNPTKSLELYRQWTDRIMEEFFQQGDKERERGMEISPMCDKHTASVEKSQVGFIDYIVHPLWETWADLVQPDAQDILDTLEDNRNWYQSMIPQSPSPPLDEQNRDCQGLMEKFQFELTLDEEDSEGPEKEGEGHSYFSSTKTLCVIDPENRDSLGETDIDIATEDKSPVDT
Sequence of Cytochrome P450 3A4 (Homo sapiens) (P08684 whole entry, looked up): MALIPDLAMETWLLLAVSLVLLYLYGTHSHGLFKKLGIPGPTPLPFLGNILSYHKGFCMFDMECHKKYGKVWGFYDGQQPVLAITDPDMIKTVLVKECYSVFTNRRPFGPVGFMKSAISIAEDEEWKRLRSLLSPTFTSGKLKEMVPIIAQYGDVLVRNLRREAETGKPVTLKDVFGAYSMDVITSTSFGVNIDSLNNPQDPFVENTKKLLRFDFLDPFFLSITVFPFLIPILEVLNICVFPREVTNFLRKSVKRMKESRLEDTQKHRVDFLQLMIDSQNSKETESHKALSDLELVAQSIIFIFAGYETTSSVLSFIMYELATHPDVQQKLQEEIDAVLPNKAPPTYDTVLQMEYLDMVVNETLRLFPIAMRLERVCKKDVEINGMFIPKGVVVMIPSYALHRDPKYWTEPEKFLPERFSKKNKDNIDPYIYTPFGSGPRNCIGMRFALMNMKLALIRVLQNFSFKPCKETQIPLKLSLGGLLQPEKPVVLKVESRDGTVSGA
Sequence of Lysosomal acid glucosylceramidase (Homo sapiens) (P04062 whole entry, looked up): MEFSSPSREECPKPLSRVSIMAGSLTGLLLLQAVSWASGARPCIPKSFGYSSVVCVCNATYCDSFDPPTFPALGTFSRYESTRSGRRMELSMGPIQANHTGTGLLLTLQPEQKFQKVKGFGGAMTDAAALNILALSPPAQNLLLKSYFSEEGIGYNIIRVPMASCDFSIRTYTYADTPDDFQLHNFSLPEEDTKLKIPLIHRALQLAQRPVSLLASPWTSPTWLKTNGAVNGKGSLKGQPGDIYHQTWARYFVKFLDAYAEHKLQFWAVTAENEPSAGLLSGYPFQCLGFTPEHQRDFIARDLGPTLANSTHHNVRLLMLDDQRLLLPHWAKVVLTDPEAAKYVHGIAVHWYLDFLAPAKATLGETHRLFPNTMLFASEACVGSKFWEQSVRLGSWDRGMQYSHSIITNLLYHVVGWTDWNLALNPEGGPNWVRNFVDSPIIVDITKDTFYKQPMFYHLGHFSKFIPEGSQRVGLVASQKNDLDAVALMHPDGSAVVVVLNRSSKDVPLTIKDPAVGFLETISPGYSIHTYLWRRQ
Sequence of Ubiquitin carboxyl-terminal hydrolase 1 (Homo sapiens) (O94782 whole entry, looked up): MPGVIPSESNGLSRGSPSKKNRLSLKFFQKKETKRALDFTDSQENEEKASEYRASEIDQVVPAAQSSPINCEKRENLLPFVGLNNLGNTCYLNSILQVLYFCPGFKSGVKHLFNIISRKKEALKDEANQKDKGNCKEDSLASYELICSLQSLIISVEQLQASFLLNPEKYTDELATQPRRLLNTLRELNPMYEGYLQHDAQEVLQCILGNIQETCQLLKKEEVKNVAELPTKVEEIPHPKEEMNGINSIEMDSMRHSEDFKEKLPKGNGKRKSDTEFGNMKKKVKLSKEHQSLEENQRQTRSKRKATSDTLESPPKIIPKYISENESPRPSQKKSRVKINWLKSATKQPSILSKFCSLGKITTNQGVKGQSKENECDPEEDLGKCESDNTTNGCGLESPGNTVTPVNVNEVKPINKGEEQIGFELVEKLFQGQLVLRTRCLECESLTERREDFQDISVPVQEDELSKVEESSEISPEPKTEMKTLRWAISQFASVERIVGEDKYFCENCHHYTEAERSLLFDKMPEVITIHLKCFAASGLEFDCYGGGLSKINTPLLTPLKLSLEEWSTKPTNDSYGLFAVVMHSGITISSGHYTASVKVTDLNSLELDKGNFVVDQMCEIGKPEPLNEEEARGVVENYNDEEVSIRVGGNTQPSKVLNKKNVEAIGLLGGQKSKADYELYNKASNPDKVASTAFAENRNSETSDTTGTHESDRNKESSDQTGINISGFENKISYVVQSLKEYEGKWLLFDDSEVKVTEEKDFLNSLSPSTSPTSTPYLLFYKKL

As to `COc1ccc(-c2nc3cnc(N4CCN(C)CC4)nc3n(Cc3cccc(OC)c3)c2=O)cc1`, the Potency in experiment [1] was > 11.4 µM (inactive); in experiment [2] it was > 9.22 µM (inactive); in experiment [3], > 46 µM (inactive). Also, the Potency entry in experiment [4], in experiment [6], in [7], in [8], in experiment [9] and in experiment [10] was “inactive” throughout. Further, the activity change, negative = inhibition in [5] is -2.59% (inactive). Besides, the max response was found to be 8.4% in [5] (setting [18]) and 2.85% in experiment [5] (setting [19]).

For `COCCn1c(=O)c(-c2ccccc2)nc2cnc(Oc3ccc(OC)cc3)nc21`, the Potency in experiment [1] was > 11.4 µM (inactive); in [12] it was 1.26 µM (active); in experiment [3], > 46 µM (inactive); in experiment [10], 39.8 µM (active). The activity change, negative = inhibition in experiment [11] was -27.8% (inactive); in experiment [13], 0.481% (inactive). For the same compound, in experiment [14], the activity, negative = inhibition is -10.2% (inactive). The call in [15] was inactive. The Potency result in experiment [16], in [7] and in experiment [9] was “inactive” each time. In addition, the max response in [17] was 4.93% (inactive).

As to `N#CCCn1c(=O)c(-c2cc(F)cc(F)c2)nc2cnc(OCc3ccccc3)nc21`, the Potency was > 11.4 µM (inactive) in experiment [1]; 6.31 µM (active) in [12]; > 9.22 µM (inactive) in experiment [2]; > 46 µM (inactive) in [3]; 44.7 µM (active) in experiment [10]. Besides, the activity change, negative = inhibition in experiment [11] is -10.3% (inactive); in experiment [13] it was -0.0706% (inactive). Besides, the activity, negative = inhibition in [14] is 3.6% (inactive). Moreover, in experiment [15], the compound was called inactive. The Potency entry in experiment [4] and in experiment [16] was “inactive” in each case.

Take `COc1cccc(Nc2ncc3nc(-c4ccccc4)c(=O)n(C[C@H]4CCCO4)c3n2)c1`: the Potency in experiment [1] is > 11.4 µM (inactive); in experiment [2] it was > 9.22 µM (inactive); in [10] it was 39.8 µM (active). The activity change, negative = inhibition in [13] is -8.66% (inactive). Besides, the activity, negative = inhibition in experiment [14] was 4.51% (inactive). Besides, the compound was classed as inactive in experiment [15]. The Potency result in experiment [4] was “inactive”.

Consider `O=c1c(-c2ccccc2)nc2cnc(N3CCNCC3)nc2n1Cc1cccs1`, for which the Potency in experiment [1] is > 11.4 µM (inactive); in experiment [2], > 9.22 µM (inactive); in [3] it was > 46 µM (inactive). Further, the Potency result in [4] and in experiment [10] was “inactive” throughout.

Consider `COc1ccc(-c2nc3cnc(N4CCNCC4)nc3n(CCc3ccccc3)c2=O)cc1`, for which the Potency is > 11.4 µM (inactive) in [1], 15.8 µM (active) in [12], > 9.22 µM (inactive) in experiment [2] and > 46 µM (inactive) in experiment [3]. The activity change, negative = inhibition was 111% [activator] (active) in experiment [11] and -10.5% (inactive) in experiment [5]. Also, the Potency result in experiment [4], in experiment [16] and in [10] was “inactive” each time. For the same compound, the results for the max response in [5] (setting [18]) and in experiment [5] (setting [19]) were -3.35% and -12.2%, respectively.

As for `O=c1c(CCc2ccccc2)nc2cnc(N3CCNCC3)nc2n1CCc1ccccc1`, the values for the activity change, negative = inhibition in experiment [11], in experiment [13] and in experiment [5] were 9.43% (inactive), 27.2% (inactive) and 2.33% (inactive), respectively. Moreover, the activity, negative = inhibition in [14] was 16.4% (inactive). The Potency in experiment [2] is > 9.22 µM (inactive); in experiment [3], > 46 µM (inactive). In addition, the compound was called inactive in experiment [15]. The max response was -7.41% in [5] (setting [18]), -3.07% in [5] (setting [19]) and -5.58% (inactive) in experiment [17]. The Potency entry in experiment [10] is “inactive”.

For the origin of these results see PubChem BioAssay (NCATS).
